Gal4-VP16 FLuc = Gal4-VP16 reporter inhibition counter-screen; Drosophila S2 Gal4-VP16 UAS-luciferase, luminescence, 20 h; Potency, µM (doses to about 53.6 µM), for the others: top-dose activity, negative = inhibition, usual class: inhibitors; hit rate 3.5% among 310,000;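 note: Gal4-VP16 expression switched on by copper sulfate through the metallothionein promoter; potency is the fitted concentration of half-maximal effect; % is set by controls: 0 for no effect and ±100 for the full control effect; nearly all actives have a fitted effect of over 50% in size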
IL1B secr inh = inflammasome signaling inhibition, IL-1 beta readout; THP-1 LPS/ATP IL-1B secretion, AlphaLISA, 16 h; stronger effect = lower value; activity change, % at 57.5 µM; hit rate 4.7% among 360,000; in the data active = activity change below about -50%; inconclusive = mostly about -30% to -49%; note: % is set by controls: 0 for no effect and ±100 for the full control effect
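THP-1 cells pretreated 1 hr with compounds (up to 57.5 uM final), then stimulated with LPS (250 ng/mL final) plus ATP (1.25 mM final); secreted IL-1B measured by AlphaLISA after 16 hr, decreased signal indicating inhibition.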
MCF10A rereplic = DNA re-replication induction in MCF 10a cells. MCF 10A DNA re-replication, Hoechst nuclear intensity, 48 h. Potency, µM (titrated, usually from 46.1 µM), inactives show at the top dose activity, positive = re-replication, most hits filed as activators. hit rate 2.9% among 350,000; note: potency is the fitted concentration of half-maximal effect; % of control where 0% means no effect; nearly all actives have a fitted effect of over 50% in size
RORg inh = inhibitors of mouse ROR gamma transcriptional activity | Potency, µM (series often up to 53.6 µM), for inactives: at the top dose activity change, negative = inhibition, actives largely listed as inhibitors | Drosophila S2 Gal4-RORgamma UAS-luciferase reporter, 20 h | P51450 | hit rate 5.4% among 310,000; note: potency is the fitted concentration of half-maximal effect; % is set by controls: 0 for no effect and ±100 for the full control effect; nearly all actives have a fitted effect of over 60% in size
Target sequence (P51450 whole entry, looked up, the tested form may be a part): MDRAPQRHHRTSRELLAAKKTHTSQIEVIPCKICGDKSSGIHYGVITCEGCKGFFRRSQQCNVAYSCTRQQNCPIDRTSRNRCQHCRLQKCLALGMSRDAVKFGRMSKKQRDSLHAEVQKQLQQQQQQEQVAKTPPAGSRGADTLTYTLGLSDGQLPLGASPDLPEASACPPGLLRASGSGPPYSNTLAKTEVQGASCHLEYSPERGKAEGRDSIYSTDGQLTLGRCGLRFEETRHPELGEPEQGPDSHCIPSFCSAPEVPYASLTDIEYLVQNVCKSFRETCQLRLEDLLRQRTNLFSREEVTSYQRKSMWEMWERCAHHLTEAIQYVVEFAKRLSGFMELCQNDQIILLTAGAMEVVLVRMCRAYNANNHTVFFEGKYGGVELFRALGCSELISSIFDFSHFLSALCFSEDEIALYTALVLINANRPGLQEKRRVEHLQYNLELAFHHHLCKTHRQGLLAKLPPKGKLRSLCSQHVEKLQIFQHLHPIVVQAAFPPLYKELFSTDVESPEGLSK
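Read-out: Photinus luciferase luminescence; inhibitors lower reporter signal. Insect Schneider cells with Gal4-ROR gamma fusion under metallothionein promoter, UAS reporter; 700 uM final copper sulfate induction, 20 hr, ambient temperature.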
SW480 rereplic = DNA re-replication induction in SW480 cells; AID 624297; hit rate 1.8% among 340,000; Potency, µM (doses to about 46.1 µM), for the others: top-dose re-replication activation, usual class: activators; SW480 DNA re-replication, Hoechst DNA content imaging, 48 h; note: potency is the fitted concentration of half-maximal effect; % of control where 0% means no effect; nearly all actives have a fitted effect of over 55% in size
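Hoechst fluorescence of nuclei (405 nm excitation, 500-530 nm emission) measured by plate-scanning imager after 48 hr compound exposure at 37 C; re-replication scored as increased number of nuclei with elevated intensity.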
* hit, by the source's call; i = inactive; ? = inconclusive; nt = no result given; [ ] = another dose, or the depositor's remark. Sampled rows, rich in hits. Any-hit rate of the full collection: about 11%. Unless noted, calls come from the whole dose curve; as a rule, active = well fitted curve in the direction sought with a large enough effect; inconclusive = small, poorly fitted or top-dose-only effect, or another doubt; inactive = no such curve, though single readings can be large; an effect the other way counts as inactive or inconclusive.

SMILES	Gal4-VP16 FLuc	IL1B secr inh	MCF10A rereplic	RORg inh	SW480 rereplic
CCCCCCN1CCN(C2CN(C3CCCCC3)S(=O)(=O)C2)CC1 (configuration not stated)	nt	-13	nt	nt	nt
Cc1cc(Br)ccc1OCCCCN1CCCCC1	-6%	-58*	12%	-9%	?
CCOc1ccc(Nc2cc(C)c3ccccc3n2)cc1	-21%	0	?	-5%	17%
CCN(Cc1ccccc1)c1ccc(/C=N/NC(=O)c2cccc(S(=O)(=O)N3CCOCC3)c2)cc1	7.9µM*	5	?	6.3µM*	15%
COc1ccc(NC(=O)NCc2cccn2C)c(OC)c1	-5%	-10	0%	5%	3%[9.22 µM]
Cc1ccc(NC(=O)CCNS(=O)(=O)c2cc(Br)cnc2N)cc1Cl	-1%	?	18µM*	21%	7%
COc1ccc(C(=O)Nc2cccc3c2CCCC3)cc1	7%	4	13µM*	23%	?
O=C(CCNC(=O)c1ccc(Br)cc1)Nc1ncccc1O	nt	23	-7%	nt	-11%
O=C(OCc1cn([C@H]2CN(C(=O)C3CCCCC3)[C@@H](c3ccccc3)C[C@@H]2O)nn1)c1ccccc1	nt	33	nt	nt	nt
COCCNC(=O)c1cc2cc3ccc(OC)cc3nc2o1	?	-5	-1%	33%	-21%
CC(C)(C)C(=O)NCCCc1nc2ccccc2n1CCCOc1ccc(Cl)cc1	-8%	-74*	?	-9%	-2%
COc1ccc(-c2cc(-c3ccccc3)c(C#N)c(SCC(=O)Nc3ncc(C)s3)n2)cc1	9%	5	23µM*	20%	?
Cc1ccc(C)c(N2CN(Cc3ccco3)CNC2=S)c1	10µM*	-3	-1%	6.3µM*	-24%
S=C(c1cn(CCOc2ccccc2)c2ccccc12)N1CCCC1	-2%[0.365 µM]	-21	26%	7.1µM*	-6%
COc1ccc(/C=N\NC(=O)c2ccccc2)cc1COc1ccccc1	?	i	?	?	?
Cc1ccc(-n2nnnc2C(Cl)c2nnnn2-c2ccc(C)cc2)cc1	8.9µM*	-59*	2%	11µM*	21%
CCCNc1c(NC(=O)C2CCC(C)CC2)c(=O)oc2ccccc12 (configuration not stated)	-11%	4	-1%	-4%	-2%
COC(=O)C1=C(C)N(Cc2ccccc2)C(=S)N[C@H]1c1cccc(F)c1	13µM*	-6	0%	4.5µM*	2%
CCCCC/C(C=O)=C/c1ccccc1	1%	nt	0%	-15%[10 µM]	2%
CCn1c(COc2ccc(Cl)cc2)nnc1SCC(=O)Nc1ccc2c(c1)OCO2	-6%	-15	7%	-7%	0%
CCOc1ccccc1C(=O)NCC(=O)N(C)CC(=O)Nc1ccc(N2CCOCC2)cc1	nt	-1	nt	nt	nt
COc1ccc(N2CCN(C(=O)C(=O)c3cc(OC)c(OC)c(OC)c3)CC2)cc1	nt	10	nt	nt	nt
CC1CCN(c2ccc(-c3cccc(NC(=O)c4ccco4)c3)nn2)CC1	nt	-78*	8%	nt	-366%
CC(O)(c1ccccc1)c1nc(-c2ccc(S(C)(=O)=O)cc2)cs1 (configuration not stated)	nt	10	nt	nt	nt
COc1ccc(OCC(=O)N2N=C(C)CC2(O)C(F)(F)F)cc1 (configuration not stated)	?	-8	-33%	6.3µM*	-18%[1.84 µM]
SMILES	Gal4-VP16 FLuc	IL1B secr inh	MCF10A rereplic	RORg inh	SW480 rereplic
Cn1ncc([N+](=O)[O-])c1C(=O)Nc1ccc(Cl)cc1	5%	?	?	0%	-11%
O=C1/C(=C/c2ccccc2Cl)SC(=S)N1CCC(=O)N1CCCCC1CCO (configuration not stated)	-3%	?	0%	-35%	-5%
CC(C1CC2CCC1C2)n1c(COc2ccccc2F)nnc1SCC(N)=O (configuration not stated)	?	-4	?	37%	6%
Cc1nn(CC(=O)NC2CCS(=O)(=O)C2)c(C)c1[N+](=O)[O-] (configuration not stated)	nt	13	-1%	nt	1%
CCOC(=O)c1nc(Nc2ccc(N3CCOCC3)cc2)c2ccccc2n1	11%	-84*	-12%	-3%	0%
CC(=O)SC1CC(=O)N(c2c(C)cccc2C)C1=O (configuration not stated)	?	-10	?	10µM*	21%
O=C(c1ccc(F)cc1)[C@@H]1[C@@H](C(=O)c2ccccc2)[C@@]2(C(=O)Nc3ccccc32)[C@H]2c3ccccc3C=CN12	24%	nt	nt	-15%	nt
CCOC(=O)c1c(C)[nH]c(C)c1C(=O)Cn1nnc(-c2ccccc2C)n1	1%	10	21µM*	16%	12%
Cc1ccc(NC2=C(Cl)C(=O)OC2OC(=O)c2ccco2)c(C)c1 (configuration not stated)	nt	0	?	nt	?
O=C(Nc1cccc([N+](=O)[O-])c1)NN1CCCCCC1	nt	?	?	nt	-5%
C=CCNc1ncnc2ccccc12	-5%	24	-4%	30%	-8%
CCNC(=O)NCc1cccc(Cl)c1	-10%	nt	1%	2%	-2%
Cc1cccc(NS(=O)(=O)c2ccc(C)c(C(=O)NCC(c3cccs3)N3CCOCC3)c2)c1 (configuration not stated)	nt	0	2%	nt	1%
Cc1ccccc1NC(=S)N(CCN1CCOCC1)Cc1ccccc1F	-25%	4	3%	14µM*	0%
COc1ccc(N(CC(=O)Nc2cc(Cl)ccc2C)S(=O)(=O)c2c(C)noc2C)cc1	5%	32	4.1µM*	1%	-3%
CC(C)Oc1ccc(C(=O)NNC(=O)c2ccccc2C(=O)O)cc1	26%	1	2%	-3%	6%
CCOc1ccc(OCC)c(NC(=O)CN2CCN(CC(=O)NC(C)C)CC2)c1	-6%	1	21%	-19%	5%
COC(=O)c1ccccc1NC(=O)C1CCN(c2ncnc3c2nc2n3CCCCC2)CC1	-16%	27	0%	?	-2%
CCOc1ccc(/C=N/Nc2nc(N3CCCC3)nc(N3CCCC3)n2)cc1OC	?	1	2%	13µM*	-4%
COc1ccc(-n2c(=S)[nH]c3cc(C(=O)NCc4ccccc4OC)ccc3c2=O)c(OC)c1	14µM*	-8	-4%	14µM*	-16%
CCn1c(CCl)nc2cc(S(=O)(=O)N3CCOCC3)ccc21	nt	-101*	?	nt	15µM*
COc1ccc(NC(=O)C2(C)Cc3c(-c4cccc(NC(C)=O)c4)ccnc3O2)cn1 (configuration not stated)	nt	91	nt	nt	nt
CC1CC(C)(C)NC(=S)N1CCCC(=O)Nc1ccc(F)cc1 (configuration not stated)	?	-2	5%	13µM*	-3%
COc1ccc(Br)cc1CN1CCN(C(=O)c2ccco2)CC1	6%	15	1%	5%	-1%
CC1=C(c2ccccc2)CCC1=O	nt	23	-4%	nt	1%
Cc1ccc(S(=O)(=O)N2CCC(=O)N([C@H](COCc3ccc(Cl)cc3)C(C)C)CC2)cc1	nt	22	nt	nt	nt

High-throughput results as filed in PubChem.
